MITF primary – MITF inhibitors, primary screen, biochemical, AlphaScreen, human; Microphthalmia-associated transcription factor (Homo sapiens), O75030; AlphaScreen MITF homodimerization, bead proximity signal; inhibition, % at 2.6 µM; actives 0.91% (n = 650,000); AID 1259374, 2018; in the data active = inhibition above about 50%
Target sequence (O75030 whole entry, looked up): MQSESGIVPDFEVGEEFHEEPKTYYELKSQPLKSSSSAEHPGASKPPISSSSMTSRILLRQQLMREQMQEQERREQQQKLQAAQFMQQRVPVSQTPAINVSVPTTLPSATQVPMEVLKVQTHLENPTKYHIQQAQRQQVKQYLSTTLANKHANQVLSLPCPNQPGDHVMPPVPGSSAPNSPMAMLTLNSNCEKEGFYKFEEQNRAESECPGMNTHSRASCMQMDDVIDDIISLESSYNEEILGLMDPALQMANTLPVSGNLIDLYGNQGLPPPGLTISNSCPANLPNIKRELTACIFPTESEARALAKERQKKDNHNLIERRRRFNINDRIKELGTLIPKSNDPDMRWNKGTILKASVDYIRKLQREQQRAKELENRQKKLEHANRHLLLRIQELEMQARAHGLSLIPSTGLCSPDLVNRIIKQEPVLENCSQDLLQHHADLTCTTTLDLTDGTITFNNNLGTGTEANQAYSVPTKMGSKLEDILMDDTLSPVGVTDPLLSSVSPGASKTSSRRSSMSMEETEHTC
TEAD-YAP block – TEAD-YAP interaction inhibition, primary screen, TEAD-YAP interaction inhibitor project, luminescence, HEK-TIYL cells. TEAD-Gal4/YAP UAS-luciferase luminescence. inhibition, % at 9.12 µM. actives 1.4% (n = 640,000). AID 1259422, 2018; in the data active = inhibition above about 32%
FBW7 activator – FBW7 E3 ligase activators, primary screen, biochemical, AlphaScreen, human; F-box/WD repeat-containing protein 7 (Homo sapiens), Q969H0; AlphaScreen FBW7–phospho-cyclin E peptide binding, activator screen; actives 0.13% (n = 650,000); normalized activity (activation), % at 26.1 µM; in the data active = normalized activity above about 1.9%;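 note: purified mutant Fbw7 with reduced substrate affinity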
GPR151 activ – activators of human GPR151, primary screen, cell-based, PathHunter beta-arrestin, luminescence | PathHunter beta-arrestin GPR151 cells | activation, % at 11.2 µM | actives 1% (n = 650,000) | AID 1508602, 2020; in the data active = activation above about 4.9%
Large screens that a line does not name were inactive; ! = repeats disagree. Hits are enriched below; roughly 3.5% of the tested compounds scored in any of these assays.

COc1ccc(C(=O)/C=C(\C)Nc2ccc(I)cc2)cc1	none
O=C1C2C3C=CC(C3)C2C(=O)N1CNc1ccc(Br)cc1 (stereo not drawn)	none
CCCCN(CC)CCNC(=O)Cc1c(C(=O)O)[nH]c2ccccc12	none
Oc1ccc(-c2cn3c(n2)SCC3)cc1O	MITF primary 65.5
O=C(NNC(=S)NCc1ccc(F)cc1)c1c[nH]c2ccccc12	none
NC(=O)N1CCCC1C(=O)NNC(=O)CC12CC3CC(CC(C3)C1)C2 (stereo not drawn)	none
COc1ccc(-c2cc3nc(C)c(C)c(NCCN4CCOCC4)n3n2)cc1	none
O=[N+]([O-])c1cc2c(c(CN(Cc3ccco3)S(=O)(=O)c3ccccc3F)c1)OCOC2	TEAD-YAP block 47
CSc1ccc(CNC(C)(C)CO)cc1	none
N#Cc1nc(COc2ccc(Br)cc2)oc1NCc1ccco1	FBW7 activator 23
Cc1nc2ccc(NC(=O)c3ccc(S(=O)(=O)N(C)C)cc3)cc2c(=O)n1-c1ccc(Cl)cc1	TEAD-YAP block 38
CC(=O)Oc1ccc2c(=O)c(-c3cc4ccccc4o3)coc2c1	none
COc1cc(C(c2cc(Cl)c3cccnc3c2O)N2CCCC2)cc(OC)c1OC (stereo not drawn)	none
Cc1cccc(CN2CCCC(N(C)CCc3ccccc3)C2)n1 (stereo not drawn)	none
Cn1cnnc1SCc1ccccc1Cl	none
COC(=O)c1ccc(NC(=O)CSc2ncn[nH]2)cc1	FBW7 activator 2.4
O=C(N/N=C/c1ccc([N+](=O)[O-])o1)c1ccc(F)cc1	TEAD-YAP block 36.8
COc1cc(NC(=O)C2CC(=O)c3ccccc3C2)ccc1-c1cn[nH]c1 (stereo not drawn)	TEAD-YAP block 48
COc1ccc(-c2nc(N)c3ncn(-c4ccsc4)c3n2)cn1	TEAD-YAP block 62
Cc1n[nH]c(C)c1CCN(C)C(=O)CN1Cc2ccccc2OC(c2ccsc2)C1 (stereo not drawn)	none
Brc1cccc(-c2nc(-c3ccccn3)no2)c1	TEAD-YAP block 72.7
Cc1ccc(Nc2ccc(NC(=O)Cc3ccccc3)cc2)nn1	none
CC(C)c1ccc(/C=C2\C(=O)ON=C2c2ccccc2)cc1	MITF primary 57
O=C(COc1ccc(Cl)cc1Br)Nc1nccs1	TEAD-YAP block 89
CC(C)S(=O)(=O)C1=NSC2=NC(=O)/C(=C\c3ccc(Br)o3)C(=N)N21	MITF primary 84
COc1ccccc1-c1nc(Cn2cnc3cc(C)c(C)cc32)no1	TEAD-YAP block 33
COc1ccc(C)cc1NC(=O)CCc1nc(-c2ccccc2F)no1	none
COC(CNc1cc(-c2ccccc2)nc(-c2cccnc2)n1)OC	none
COc1cc(Nc2nc(C)cc(Nc3ccc(N4CCOCC4)cc3)n2)cc(OC)c1OC	TEAD-YAP block 69.9
O=C(CSc1nnc(-c2ccc(Cl)cc2)n1-c1ccccc1)NC1CCCCC1	none
CN1C(=O)C(=Cc2ccc(I)o2)C(=O)N(C)C1=S	MITF primary 80.6
Nc1nc(SCC(=O)c2ccc(C3CCCCC3)cc2)n[nH]1	none
CC(NC(=O)COc1ccc(C(C)(C)c2ccccc2)cc1)c1ccccc1 (stereo not drawn)	none
OC[C@@H]1CCCN1c1ccnc2c(-c3ccc(O)cc3)cnn12	TEAD-YAP block 95
CC(C)c1nccn1CC1CCN(C(=O)c2ccccc2Cl)CC1	TEAD-YAP block 33
N#Cc1ccsc1NC(=O)c1ccccc1	none
N#CC1=C(N)Oc2c(ccc3ccccc23)C1c1cccc(F)c1 (stereo not drawn)	none
COc1cc(Br)cc(/C=N/NC(=O)c2cc(C)[nH]n2)c1O	MITF primary 55.0
COc1ccc(N(Cc2nnc3n2CCCCC3)C(=O)Nc2ccc(C)cc2)c(OC)c1	none
Cc1ccc2c(c1)c1ccccc1n2CO	none
O=C(N/C(=C\c1ccc([N+](=O)[O-])cc1)C(=O)N1CCCCCC1)c1ccccc1	none
COc1ccc(OC)c(C(=O)c2coc3c2cc(O)c2ccccc23)c1	none
Cc1nc(NCCO)c2c3c(sc2n1)CCC3	none
O=C(Cn1nnnc1CN1CCCCCC1)N1CCC[C@H]1CO	none
CCNc1nc(NCC)nc(N/N=C/c2ccc(OC)c(OCc3ccccc3)c2)n1	none
CC(C)N(CCNC(=O)c1cccc(Oc2ccccc2)n1)C(C)C	FBW7 activator 3.1
COc1cccc(/C=c2\sc3nc4ccccc4n3c2=O)c1	TEAD-YAP block 45.0
O=C(CSc1nc2[nH]ncc2c(=O)n1-c1ccccc1)Nc1ccc(F)c(F)c1	TEAD-YAP block 60.9
COc1ccc(-c2cc3nc4c(c(NCc5cccnc5)n3n2)CCC4)cc1OC	TEAD-YAP block 35.5
CCCNc1ncnc2c1cnn2-c1ccccc1	none
O=C(c1cn(-c2ccccc2)nc1-c1cccs1)N1CCOCC1	none
N#C/C(=C\Nc1ccccc1)c1nc(-c2cc3ccccc3oc2=O)cs1	none
O=C(c1ccc2c(=O)n(-c3ccccc3)c(=S)[nH]c2c1)N1CCCCC1	TEAD-YAP block 43
COc1cc(N2CCOCC2)ccc1Nc1cc(Nc2ccccc2C(N)=O)c(C(F)F)cn1	none
O=C(Nc1cc(C(F)(F)F)ccc1Cl)c1ccc(Cl)c([N+](=O)[O-])c1	TEAD-YAP block 45
NC1=NC(=O)/C(=C/c2ccc(-c3ccccc3)o2)S1	none
CC(=O)c1ccccc1-c1ccc2c(-c3ccc(N4CCNCC4)cc3)[nH]nc2n1	none
O=C(c1ccc2nc[nH]c2c1)N1CCOc2ccc(CN3CCc4ccccc4C3)cc2C1	none
Oc1ccc(/C=N/Nc2nn[nH]n2)c(O)c1O	MITF primary 95.4
CC(C)n1cnc2c(Nc3ccc4c(c3)OCO4)nc(Nc3nccc4ccccc34)nc21	TEAD-YAP block 36
CC(=O)Nc1ccc(Nc2cc(C)nc(Nc3nccc4ccccc34)n2)cc1	TEAD-YAP block 65
O=C(Nc1nnc(-c2ccc3c(c2)OCCO3)o1)c1ccccc1Br	TEAD-YAP block 68
Cc1ccc(NC(=O)c2ccc(Cl)cc2Cl)nc1	TEAD-YAP block 35.3
CNC(=O)c1cncnc1Nc1cc(NC(=O)Cc2ccc(OC)cc2)ncc1C(F)(F)F	TEAD-YAP block 54.0
CCS(=O)(=O)N1CCN=C1SCc1c(F)cccc1Cl	none
Cc1oc2cc(O)cc(O)c2c(=O)c1-c1ccc2c(c1)OCCCO2	TEAD-YAP block 43
COc1ccc(-c2ccc(C(C)=O)cc2)cc1	none
COc1ccc(C2CC(=O)C3=C(C2)NC(C)=C(C(=O)OC2CCCCC2)C3c2ccc([N+](=O)[O-])cc2)cc1OC (stereo not drawn)	none
C=CCc1cc(C)ccc1OCCCNCC(C)O (stereo not drawn)	none
CC1CCN(c2ccc3nc4ccccc4c(=O)n3n2)CC1	TEAD-YAP block 75.7

Screens (PubChem BioAssay)
